AT treatment: potential ataxia-telangiectasia treatment; F2112 A-T fibroblasts, KAP-1 phosphorylation AlphaLISA; neocarzinostatin DNA damage 30 min before lysis; Potency, µM (doses to about 57.5 µM), for the others: at the top dose activation, hits mostly activators; 0.19% of 320,000 active; AID 485349; active = well fitted activation curve with a large enough effect; inconclusive = small, poorly fitted or top-dose-only effect; inactive = no such curve, though single readings can be large or run the other way; note: potency is the fitted concentration of half-maximal effect; % of control where 0% means no effect; nearly all actives have a fitted effect of over 45% in size
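hTERT-immortalized A-T patient fibroblasts (F2112), 500 cells/well in OPTI-MEM, 1% FBS, got compounds for 60 min, then NCS for 30 min at 37C. Lysates were then assayed for phospho-KAP-1 by AlphaLISA (anti-pKAP1 donor, anti-KAP1 acceptor beads), 6 hr at 25C.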
TRPML1 agonist: activates the human TRPML1 channel. activation, % (concentration not given with the values). 0.12% of 410,000 active. Q9GZU1. TRPML1-expressing cells, Ca2+ dye fluorescence, FDSS; in the data active = activation above about 50%; inconclusive = mostly about 30% to 49%; note: 0% is about no effect
Target sequence (Q9GZU1 whole entry, looked up): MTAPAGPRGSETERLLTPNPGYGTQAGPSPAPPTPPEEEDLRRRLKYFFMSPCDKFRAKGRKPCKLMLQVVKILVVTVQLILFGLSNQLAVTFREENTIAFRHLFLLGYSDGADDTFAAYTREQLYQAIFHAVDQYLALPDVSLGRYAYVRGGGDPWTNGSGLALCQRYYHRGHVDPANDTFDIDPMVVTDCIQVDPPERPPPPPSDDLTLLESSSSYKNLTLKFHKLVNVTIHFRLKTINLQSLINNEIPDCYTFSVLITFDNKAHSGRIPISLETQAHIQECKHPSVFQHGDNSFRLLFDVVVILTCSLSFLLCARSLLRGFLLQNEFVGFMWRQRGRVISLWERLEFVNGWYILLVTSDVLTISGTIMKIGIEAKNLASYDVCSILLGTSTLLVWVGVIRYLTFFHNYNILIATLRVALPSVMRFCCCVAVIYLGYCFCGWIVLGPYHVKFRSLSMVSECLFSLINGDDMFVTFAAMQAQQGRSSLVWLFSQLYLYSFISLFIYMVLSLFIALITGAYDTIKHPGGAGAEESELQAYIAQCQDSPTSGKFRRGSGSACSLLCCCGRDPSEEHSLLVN
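Agonist activity was taken from a 110 s kinetic Ca2+ dye read on the FDSS after pinning compounds onto TRPML1-DL cells. The cells were seeded at 1,500/well with Tet inducer, incubated about 16 h, then dye-loaded at room temperature.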
TRPV1 PAM: potentiators of human vanilloid receptor 1 (TRPV1). 0.02% of 320,000 active. AID 540277. potentiation, % at 8.33 µM. TRPV1-expressing cells, Fluo-8 calcium influx, capsaicin EC20 potentiation; in the data active = potentiation above about 80%; inconclusive = between about 30% and that limit; note: 0% is about no effect
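TRPV1-expressing cells were cultured overnight at 35.5C and loaded with Fluo-8 calcium dye for 40 to 90 min at room temperature. After a 10 s baseline, compound was added and calcium influx was read kinetically for 3 min (ex 480/em 520 nm).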
TRPML1 blocker: inhibitors of human TRPML1 channel; Q9GZU1; TRPML1-inducible cells, Ca2+ dye fluorescence, FDSS; active compounds read low; inhibition of EC80 agonist-evoked calcium signal; activity change, negative = inhibition, % (no concentration beside the values); 0.02% of 390,000 active; in the data active = activity change below about -50%; inconclusive = between about -30% and that limit;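 note: stimulus is agonist 54-4 at its EC80 concentration; % is set by controls: 0 for no effect and ±100 for the full control effect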
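Calcium fluorescence in TRPML1-DL cells induced overnight with Tet: a 110 s read after compound pin addition, then a 110 s antagonist read after challenge with 54-4 at 4 uM final (EC80).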
TRPV1 ag: agonists of human vanilloid receptor 1 (TRPV1); activation, % at 8.33 µM; TRPV1-expressing cells, Fluo-8 calcium influx, agonist mode; 0.19% of 320,000 active; in the data active = activation above about 80%; inconclusive = between about 30% and that limit; note: 0% is about no effect
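Fluo-8 calcium influx in TRPV1-expressing cells, kinetic read (ex 480/em 520 nm). Compound added and read 3 min for agonist activity, followed by capsaicin at EC20 final and 2 min further read for enhancement.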
The depositor's hits bear a star. Shown are actives, neighbours in structure and some others; about 0.41% of the full set was active somewhere.

`COc1ccc(C(=O)C[n+]2cccc3cc(Cl)ccc32)cc1` gave TRPML1 agonist 1.
Screening CSc1ccc(/C=C/C(=O)Nc2ccccc2)cc1 returned AT treatment 3%, TRPML1 agonist 0, TRPV1 PAM 4, TRPML1 blocker 5 and TRPV1 ag 90*.
Screening Cc1ccccc1NC(=O)Nc1nnc(N(C)Cc2ccccc2)s1 returned TRPML1 agonist 1 and TRPML1 blocker 20.
COc1cccc(CNC(=S)Nc2cccc(Cl)c2C)c1 was read as AT treatment 3%, TRPML1 agonist 2, TRPV1 PAM -26, TRPML1 blocker 9 and TRPV1 ag 87*.
Screening COc1ccc(-c2ccc(-c3noc(C(C)C)n3)c(OC)n2)cc1 returned AT treatment 14µM*, TRPML1 agonist 1, TRPV1 PAM -13, TRPML1 blocker -1 and TRPV1 ag 0.
O=C1C(Cl)=C(Nc2ccccc2)C(=O)c2ccccc21 was read as AT treatment 5µM*, TRPML1 agonist -1, TRPV1 PAM -22, TRPML1 blocker -5 and TRPV1 ag 5.
CN(C)c1ccc(/C=C2\C=Cc3ccccc32)cc1[N+](=O)[O-] was read as TRPML1 agonist -1.
Cc1sc2cc3c(c(C(=O)c4ccccc4)[n+]2c1C)-c1cccc2cccc-3c12 was read as AT treatment -23%, TRPML1 agonist 0, TRPV1 PAM 2, TRPML1 blocker -2 and TRPV1 ag 0.
`O=C(N/C=N/O)C1=NOC(CNc2ncc(C(F)(F)F)cc2Cl)C1` (centres undefined) gave TRPML1 agonist -1, TRPV1 PAM -8, TRPML1 blocker 0 and TRPV1 ag inconclusive.
COc1cc2c(NC3CCN(C)CC3)nc(N3CCCN(C)CC3)nc2cc1OCCCN1CCCCC1 was read as TRPML1 agonist -1.
`COc1ccc(CCNC2=NCCS2)cc1` gave AT treatment 9%, TRPML1 agonist 0, TRPV1 PAM 7, TRPML1 blocker 5 and TRPV1 ag 0.
CNc1ccc(/C=C2\C=Cc3ccccc32)cc1Cl was read as TRPML1 agonist 0.
CCOC(=O)c1ccc(NC(=O)N2CCN(c3cccc(OC)c3)CC2)cc1 was read as AT treatment 0%, TRPML1 agonist 0, TRPV1 PAM -20, TRPML1 blocker -5 and TRPV1 ag 99*.
Screening COC(=O)c1c(NC(=O)C(=O)N2CCOCC2)sc2c1CCC2 returned AT treatment 4%, TRPML1 agonist -1, TRPV1 PAM -11, TRPML1 blocker -3 and TRPV1 ag inconclusive.
`CCCOc1ccc(/C=C/C(=O)N2CCN(c3ccccn3)CC2)cc1` gave AT treatment -2%, TRPML1 agonist 0, TRPV1 PAM -7, TRPML1 blocker 14 and TRPV1 ag -1.
Oc1cccc(/C=N/Nc2cc(N3CCOCC3)nc(N3CCOCC3)n2)c1 was read as AT treatment 4%, TRPML1 agonist 3, TRPV1 PAM -29, TRPML1 blocker -11 and TRPV1 ag 93*.
`CCCCCCCCCCCCCCCC[n+]1ccc(CC(O)c2c(C)[nH]c3ccccc23)c2ccccc21` (centres undefined) gave TRPML1 agonist 1.
For CC(C)CN(CC(C)C)CC(O)COc1ccccc1Br (centres undefined) the results were AT treatment 20µM*, TRPML1 agonist 15, TRPV1 PAM -22, TRPML1 blocker 1 and TRPV1 ag 18.
`N#C/C(=C\c1ccc(-c2ccc(C(=O)O)cc2)o1)c1nc2ccccc2[nH]1` gave AT treatment 0%, TRPML1 agonist 61*, TRPV1 PAM 16, TRPML1 blocker 7 and TRPV1 ag inconclusive.
`CN(C)c1ccc(/C=C/C(=O)c2ccc(O)cc2)cc1` gave TRPML1 agonist 87* and TRPML1 blocker -20.
`CCCCCCc1cc2cc(S(=O)(=O)c3ccc(Cl)cc3)c(=O)oc2cc1O` gave AT treatment inconclusive, TRPML1 agonist 8, TRPV1 PAM 5, TRPML1 blocker 10 and TRPV1 ag inconclusive.

Compound activity deposited in PubChem by National Center for Advancing Translational Sciences (NCATS).
